Measured values taken from PubChem BioAssay (NCATS).
Records with an inconclusive call do not appear. The source made the active and inactive calls. The call rests on the fitted dose curve; in most records, active means well fitted cell-killing curve with a large enough effect; inconclusive means small, poorly fitted or top-dose-only effect, or effect the other way; inactive means no such curve, though single readings can be large or run the other way.

assay: Viability qHTS for spleen associated tyrosine kinase inhibitor (SYKi) naive MV4-11 cells (AID 1963823); conditions: MV4-11 AML viability, CellTiter-Glo luminescence, 72 h; series mostly up to 45 µM; viability (% of control): at the top concentration; further: nearly all actives have a fitted effect of over 40% in size
Summary of the method: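 Luminescence from CellTiter-Glo, developed 10 min at room temperature, gave viability of MV4-11 cells never exposed to SYK inhibitor. Cells (500/well) had been incubated with compounds for 72 hr under standard culture conditions.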
Potency means the concentration at half of the fitted maximal effect.

Q: Which Potency does the source give for Oc1ccc(Cl)cc1Cc1ccccc1 here?
A: Its Potency is 24.6 µM (active).

Q: Which Potency does the source give for COc1cc(C)[nH]c(=O)c1CNC(=O)c1c(C)n([C@H](C)C2CCOCC2)c2ccccc12 here?
A: Its Potency is “inactive”.

Q: Which “viability (% of control)” value does the source give for CN[C@@H](C)[C@H](O)c1ccccc1 here?
A: Its value is 76.3% (inactive).

Q: Which “viability (% of control)” value does the source give for CC(C)=CC1C(C(=O)OCN2C(=O)C3=C(CCCC3)C2=O)C1(C)C (stereo not drawn) here?
A: The value was 97.5% (inactive).

Q: With CC1NCCOC1c1ccccc1 (stereo not drawn) as the molecule, how does the “viability (% of control)” value read?
A: The value was 105% (inactive).

Q: Which “viability (% of control)” value does the source give for CCN(CC)CCOC(=O)C(C)(c1ccccc1)c1ccccc1 here?
A: The value was 64.7% (inactive).

Q: For NCc1cccnc1, which “viability (% of control)” value is on record?
A: The value was 79.8% (inactive).

Q: For O=C(O)COc1ccccc1, which “viability (% of control)” value is on record?
A: The value was 79% (inactive).

Q: Which “viability (% of control)” value does the source give for Cc1cccc(C)c1NC1=NCCCS1 here?
A: The value was 72% (inactive).

Q: For NCC(O)c1ccc(O)cc1 (stereo not drawn), which “viability (% of control)” value is on record?
A: Its value is 84.8% (inactive).

Q: Which Potency does the source give for C[C@@H]1O[C@@H](O[C@@H]2C=C3CC[C@@H]4[C@H](CC[C@]5(C)[C@@H](c6ccc(=O)oc6)CC[C@]45O)[C@@]3(C)CC2)[C@H](O)[C@H](O)[C@H]1O here?
A: The Potency was 0.006 µM (active).

Q: Which “viability (% of control)” value does the source give for CC1OC(C)OC(C)O1 (stereo not drawn) here?
A: Its value is 86% (inactive).

Q: Which “viability (% of control)” value does the source give for CCCC[N+]1(C)[C@@H]2CC(OC(=O)[C@H](CO)c3ccccc3)C[C@H]1[C@@H]1O[C@@H]12 (stereo partly drawn) here?
A: The value was 74.3% (inactive).

Q: Which “viability (% of control)” value does the source give for Cc1ncc(CNC(=O)N(CCCl)N=O)c(N)n1 here?
A: Its value is 103% (inactive).

Q: With COC(=O)C1=CCCN(C)C1 as the molecule, how does the “viability (% of control)” value read?
A: The value was 93.1% (inactive).

Q: Which “viability (% of control)” value does the source give for COCC(=O)N(c1c(C)cccc1C)C(C)C(=O)OC (stereo not drawn) here?
A: The value was 82% (inactive).

Q: For C[C@@H]1CC[C@@]2(OC1)O[C@H]1C[C@H]3[C@@H]4CC=C5C[C@@H](O[C@@H]6O[C@H](CO)[C@@H](O[C@@H]7O[C@@H](C)[C@H](O)[C@@H](O)[C@H]7O)[C@H](O)[C@H]6O[C@@H]6O[C@@H](C)[C@H](O)[C@@H](O)[C@H]6O)CC[C@]5(C)[C@H]4CC[C@]3(C)[C@H]1[C@@H]2C, which Potency is on record?
A: Its Potency is 1.66 µM (active).

Q: Which “viability (% of control)” value does the source give for O=c1cccc2n1CC1CNC[C@H]2C1 here?
A: Its value is 93.8% (inactive).

Q: With CC1(C)CC(O)CC(C)(C)N1O as the molecule, how does the “viability (% of control)” value read?
A: The value was 98.8% (inactive).

Q: For CC(C)(N)Cc1ccc(Cl)cc1, which “viability (% of control)” value is on record?
A: Its value is 63.2% (inactive).

Q: Which Potency does the source give for Oc1cc(Cl)ccc1Oc1ccc(Cl)cc1Cl here?
A: The Potency was 19.7 µM (active).

Q: Which “viability (% of control)” value does the source give for COc1cc(C[C@@H](C)N)c(OC)cc1C here?
A: The value was 44.3% [at 91.9 µM] (inactive).

Q: With C=CCC1(C(C)CC)C(=O)NC(=O)NC1=O (stereo not drawn) as the molecule, how does the “viability (% of control)” value read?
A: The value was 69.3% (inactive).

Q: For Cc1ccc(N=CN(C)C=Nc2ccc(C)cc2C)c(C)c1, which “viability (% of control)” value is on record?
A: Its value is 75.6% (inactive).

Q: For CCCN1CCO[C@@H]2c3cc(O)ccc3OC[C@H]21, which “viability (% of control)” value is on record?
A: The value was 75.9% (inactive).

Q: Which viability (% of control) does the source give for NCC(CC(=O)O)c1ccc(Cl)cc1 (stereo not drawn) here?
A: Its viability (% of control) is 90.7% [at 0.588 µM] (inactive).

Q: For O=C(CCCCl)c1ccc(F)cc1, which “viability (% of control)” value is on record?
A: The value was 89.2% (inactive).

Q: With CCOP(=S)(OCC)Oc1cc(C)nc(C(C)C)n1 as the molecule, how does the “viability (% of control)” value read?
A: Its value is 82.3% (inactive).

Q: Which “viability (% of control)” value does the source give for COc1cc(CC(C)N)cc(OC)c1OC (stereo not drawn) here?
A: The value was 88.6% [at 91.9 µM] (inactive).

Q: Which “viability (% of control)” value does the source give for COc1ccc(OC)c(CC(C)N)c1 (stereo not drawn) here?
A: Its value is 83.4% [at 91.9 µM] (inactive).

Q: With COC(=O)C(Cl)C(=O)OC as the molecule, how does the “viability (% of control)” value read?
A: The value was 90.1% (inactive).

Q: With COc1cc(N)c(Cl)cc1C(=O)NC1CN2CCC1CC2 (stereo not drawn) as the molecule, how does the “viability (% of control)” value read?
A: The value was 89.2% (inactive).

Q: With C=CCN1CC[C@]23CCCC[C@H]2[C@H]1Cc1ccc(O)cc13 as the molecule, how does the “viability (% of control)” value read?
A: The value was 65.7% (inactive).

Q: With CCC(=O)OC1(c2ccccc2)CCN(C)CC1 as the molecule, how does the “viability (% of control)” value read?
A: The value was 88.2% [at 91.9 µM] (inactive).

Q: Which “viability (% of control)” value does the source give for Nc1ccc(Cl)cc1 here?
A: The value was 83.7% [at 91.9 µM] (inactive).

Q: Which “viability (% of control)” value does the source give for CN1[C@H]2CC(O)C[C@H]1[C@H]1O[C@H]12 (stereo partly drawn) here?
A: The value was 89.2% (inactive).

Q: With CN1CCC(O)(c2ccc(F)cc2)C(C(=O)c2ccc(F)cc2)C1 (stereo not drawn) as the molecule, how does the “viability (% of control)” value read?
A: The value was 74.5% (inactive).

Q: Which “viability (% of control)” value does the source give for O=C(N/N=C/c1ccc([N+](=O)[O-])o1)c1cc([N+](=O)[O-])cc([N+](=O)[O-])c1O here?
A: Its value is 69.3% (inactive).
